# Experimental data reported in PMC7862700, “An all-to-all approach to the identification of sequence-specific readers for epigenetic DNA modifications on cytosine”.
# Key:
# Assay in all cases: DAPPL (digital affinity profiling via proximity ligation, sequencing); 10 mM Tris-HCl pH 7.5, 50 mM NaCl, 1 mM DTT, 4% glycerol, room temperature, 30 min; GST-TFs on glutathione beads, 16-mer random dsDNA library, 0.1% formaldehyde crosslink after washing; high values mean tight binding
# FEV = molecular target: T1, FEV (Homo sapiens, UniProt Q99581 1-238); details: protein: recombinant; tags: N-terminal GST; dsDNA, one strand shown
# T1 sequence: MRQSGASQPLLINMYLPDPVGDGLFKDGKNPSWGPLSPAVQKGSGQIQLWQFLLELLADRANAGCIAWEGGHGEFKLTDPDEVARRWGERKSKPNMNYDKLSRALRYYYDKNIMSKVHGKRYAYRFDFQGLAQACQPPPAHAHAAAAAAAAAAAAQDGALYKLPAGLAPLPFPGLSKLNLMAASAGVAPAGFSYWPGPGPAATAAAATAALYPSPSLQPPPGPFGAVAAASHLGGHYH
# Procedure, shortened: (§1)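 The binding signal reported is, for every hexamer, its read frequency for a factor over its read frequency for the tag-only sample. Reads came from pools of yeast-expressed, GST-fused human transcription factors on glutathione beads, barcoded with DNA and mixed with that sample, which were incubated with 200 nmole of a random double-stranded 16-mer DNA library in Tris/NaCl/DTT/glycerol buffer at room temperature for 30 min. After washing, the pools were crosslinked with 0.1% formaldehyde, proximity-ligated with BsaI/T4 ligase for 1 h at 37 °C, PCR-amplified and sequenced on an Illumina NextSeq500.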
# ETV5 = ETV5 (Homo sapiens, UniProt P41161 1-510); details: protein: recombinant; tags: N-terminal GST; dsDNA, one strand shown
# Procedure, shortened: as §1
# HSF1 = HSF1 (Homo sapiens, UniProt Q00613 1-529); details: protein: recombinant; tags: N-terminal GST; chain copies: 3; dsDNA, one strand shown
# Procedure, shortened: as §1
# SPIC = molecular target: T2, SPIC (Homo sapiens, UniProt Q8N5J4 1-248); details: protein: recombinant; tags: N-terminal GST; dsDNA, one strand shown
# T2 sequence: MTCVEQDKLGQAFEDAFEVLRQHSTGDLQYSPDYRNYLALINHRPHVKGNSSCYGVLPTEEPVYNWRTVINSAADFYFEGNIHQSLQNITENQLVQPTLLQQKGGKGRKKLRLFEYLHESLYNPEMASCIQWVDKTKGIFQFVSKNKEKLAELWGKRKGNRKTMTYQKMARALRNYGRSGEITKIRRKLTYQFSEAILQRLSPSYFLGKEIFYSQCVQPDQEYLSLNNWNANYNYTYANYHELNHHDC
# Procedure, shortened: as §1
# ELF4 = ELF4 (Homo sapiens, UniProt Q99607 1-663); details: protein: recombinant; tags: N-terminal GST; dsDNA, one strand shown
# Procedure, shortened: as §1
# ELK4 = molecular target: T3, ELK4 (Homo sapiens, UniProt P28324-2 1-405); details: protein: recombinant; tags: N-terminal GST; dsDNA, one strand shown
# T3 sequence: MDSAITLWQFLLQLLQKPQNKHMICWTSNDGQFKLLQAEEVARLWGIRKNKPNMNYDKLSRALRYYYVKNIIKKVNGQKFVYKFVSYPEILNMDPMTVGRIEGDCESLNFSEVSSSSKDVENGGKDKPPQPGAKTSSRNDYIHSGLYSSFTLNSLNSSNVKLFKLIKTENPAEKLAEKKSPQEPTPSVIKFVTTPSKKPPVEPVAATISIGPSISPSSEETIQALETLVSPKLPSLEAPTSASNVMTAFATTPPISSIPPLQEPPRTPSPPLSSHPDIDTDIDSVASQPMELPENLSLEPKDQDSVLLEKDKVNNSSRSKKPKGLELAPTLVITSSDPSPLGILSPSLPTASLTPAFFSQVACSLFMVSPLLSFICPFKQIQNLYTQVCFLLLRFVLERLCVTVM
# Procedure, shortened: as §1
# ETV2 = molecular target: T4, ETV2 (Homo sapiens, UniProt O00321 1-342); details: protein: recombinant; tags: N-terminal GST; dsDNA, one strand shown
# T4 sequence: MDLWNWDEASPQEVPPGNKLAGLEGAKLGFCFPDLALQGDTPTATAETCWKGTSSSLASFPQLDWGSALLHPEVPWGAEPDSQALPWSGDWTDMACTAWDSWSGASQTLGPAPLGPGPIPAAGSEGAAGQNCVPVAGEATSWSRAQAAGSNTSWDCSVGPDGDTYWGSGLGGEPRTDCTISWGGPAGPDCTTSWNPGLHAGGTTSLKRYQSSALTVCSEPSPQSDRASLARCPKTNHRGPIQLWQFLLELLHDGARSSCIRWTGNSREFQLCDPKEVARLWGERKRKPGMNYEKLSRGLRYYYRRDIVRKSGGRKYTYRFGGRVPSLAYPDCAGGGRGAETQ
# Procedure, shortened: as §1
# ELF3 = molecular target: T5, ELF3 (Homo sapiens, UniProt P78545 1-371); details: protein: recombinant; tags: N-terminal GST; dsDNA, one strand shown
# T5 sequence: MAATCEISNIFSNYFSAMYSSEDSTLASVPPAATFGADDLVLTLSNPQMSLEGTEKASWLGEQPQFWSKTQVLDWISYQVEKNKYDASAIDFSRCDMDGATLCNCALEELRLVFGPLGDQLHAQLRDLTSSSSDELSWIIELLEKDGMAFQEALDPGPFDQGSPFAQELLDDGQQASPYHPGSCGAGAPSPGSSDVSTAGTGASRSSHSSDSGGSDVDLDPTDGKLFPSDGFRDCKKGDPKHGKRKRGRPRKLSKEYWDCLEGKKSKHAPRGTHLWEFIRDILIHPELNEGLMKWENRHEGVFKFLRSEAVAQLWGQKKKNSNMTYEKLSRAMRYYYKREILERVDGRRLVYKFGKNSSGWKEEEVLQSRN
# Procedure, shortened: as §1
# CRX = CRX (Homo sapiens, UniProt O43186 1-299); details: protein: recombinant; tags: N-terminal GST; dsDNA, one strand shown
# Procedure, shortened: as §1
# ETV1 = ETV1 (Homo sapiens, UniProt P50549 1-477); details: protein: recombinant; tags: N-terminal GST; dsDNA, one strand shown
# Procedure, shortened: as §1
# ERF = molecular target: T6, ERF (Homo sapiens, UniProt P50548 1-548); details: protein: recombinant; tags: N-terminal GST; dsDNA, one strand shown
# T6 sequence: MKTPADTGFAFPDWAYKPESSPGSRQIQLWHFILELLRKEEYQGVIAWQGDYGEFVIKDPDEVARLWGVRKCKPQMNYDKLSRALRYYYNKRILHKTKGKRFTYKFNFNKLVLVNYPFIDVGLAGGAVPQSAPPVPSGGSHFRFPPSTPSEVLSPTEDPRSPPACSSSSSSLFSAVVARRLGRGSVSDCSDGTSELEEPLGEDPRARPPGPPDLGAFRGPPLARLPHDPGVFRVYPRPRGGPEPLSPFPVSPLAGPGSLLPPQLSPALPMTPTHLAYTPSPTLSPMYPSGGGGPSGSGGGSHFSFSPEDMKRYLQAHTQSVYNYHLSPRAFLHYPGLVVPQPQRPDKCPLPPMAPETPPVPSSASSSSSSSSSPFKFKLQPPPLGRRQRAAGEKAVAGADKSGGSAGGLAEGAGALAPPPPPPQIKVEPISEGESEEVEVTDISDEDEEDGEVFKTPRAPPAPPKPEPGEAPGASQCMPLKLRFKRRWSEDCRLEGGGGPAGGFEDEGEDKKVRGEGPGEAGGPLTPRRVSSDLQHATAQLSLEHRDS
# Procedure, shortened: as §1
# ETV3L = molecular target: T7, ETV3L (Homo sapiens, UniProt Q6ZN32 1-361); details: protein: recombinant; tags: N-terminal GST; dsDNA, one strand shown
# T7 sequence: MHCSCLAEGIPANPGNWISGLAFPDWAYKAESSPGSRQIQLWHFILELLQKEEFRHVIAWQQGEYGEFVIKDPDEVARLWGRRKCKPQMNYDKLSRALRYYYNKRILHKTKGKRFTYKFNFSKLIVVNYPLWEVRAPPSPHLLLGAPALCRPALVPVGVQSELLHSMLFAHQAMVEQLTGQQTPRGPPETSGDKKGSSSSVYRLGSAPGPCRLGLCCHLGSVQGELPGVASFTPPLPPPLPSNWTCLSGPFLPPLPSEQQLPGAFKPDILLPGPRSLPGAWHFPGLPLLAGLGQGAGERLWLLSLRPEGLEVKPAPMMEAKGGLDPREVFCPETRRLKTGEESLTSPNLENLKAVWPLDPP
# Procedure, shortened: as §1
# ETS2 = molecular target: T8, ETS2 (Homo sapiens, UniProt P15036 1-469); details: protein: recombinant; tags: N-terminal GST; dsDNA, one strand shown
# T8 sequence: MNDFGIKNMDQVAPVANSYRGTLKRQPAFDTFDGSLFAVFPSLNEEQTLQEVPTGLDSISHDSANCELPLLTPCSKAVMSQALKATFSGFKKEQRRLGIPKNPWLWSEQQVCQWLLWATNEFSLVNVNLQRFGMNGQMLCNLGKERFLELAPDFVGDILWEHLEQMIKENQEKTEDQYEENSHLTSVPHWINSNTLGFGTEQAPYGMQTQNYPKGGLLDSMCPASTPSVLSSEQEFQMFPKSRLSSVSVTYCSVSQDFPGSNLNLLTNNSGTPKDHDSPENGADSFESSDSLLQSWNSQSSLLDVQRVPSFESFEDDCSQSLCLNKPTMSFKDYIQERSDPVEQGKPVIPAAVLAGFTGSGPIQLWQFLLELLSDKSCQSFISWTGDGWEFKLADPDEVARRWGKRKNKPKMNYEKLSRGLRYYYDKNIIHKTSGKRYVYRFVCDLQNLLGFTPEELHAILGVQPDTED
# Procedure, shortened: as §1
# SPDEF = molecular target: T9, SPDEF (Homo sapiens, UniProt O95238 1-335); details: protein: recombinant; tags: N-terminal GST; dsDNA, one strand shown
# T9 sequence: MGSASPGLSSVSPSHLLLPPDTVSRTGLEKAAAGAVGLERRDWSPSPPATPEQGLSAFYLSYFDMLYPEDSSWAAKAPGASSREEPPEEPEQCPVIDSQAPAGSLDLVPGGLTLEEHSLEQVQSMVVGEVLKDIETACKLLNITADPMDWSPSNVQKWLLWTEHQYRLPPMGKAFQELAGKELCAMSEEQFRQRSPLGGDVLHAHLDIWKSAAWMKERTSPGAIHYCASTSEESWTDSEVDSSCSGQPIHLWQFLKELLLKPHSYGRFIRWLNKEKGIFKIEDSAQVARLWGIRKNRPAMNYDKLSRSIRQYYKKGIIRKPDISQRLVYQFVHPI
# Procedure, shortened: as §1
# ETV7 = molecular target: T10, ETV7 (Homo sapiens, UniProt Q9Y603 1-341); details: protein: recombinant; tags: N-terminal GST; dsDNA, one strand shown
# T10 sequence: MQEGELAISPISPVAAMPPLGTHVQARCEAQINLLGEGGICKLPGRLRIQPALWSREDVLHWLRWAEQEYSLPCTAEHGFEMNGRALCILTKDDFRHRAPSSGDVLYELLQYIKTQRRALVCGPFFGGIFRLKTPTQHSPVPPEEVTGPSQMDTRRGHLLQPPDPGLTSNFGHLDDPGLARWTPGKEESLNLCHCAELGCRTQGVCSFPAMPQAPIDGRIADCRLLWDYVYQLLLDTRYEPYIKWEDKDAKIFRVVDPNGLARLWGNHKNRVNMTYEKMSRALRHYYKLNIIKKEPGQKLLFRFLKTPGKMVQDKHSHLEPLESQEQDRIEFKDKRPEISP
# Procedure, shortened: as §1
# ELF5 = molecular target: T11, ELF5 (Homo sapiens, UniProt Q9UKW6-2 1-255); details: protein: recombinant; tags: N-terminal GST; dsDNA, one strand shown
# T11 sequence: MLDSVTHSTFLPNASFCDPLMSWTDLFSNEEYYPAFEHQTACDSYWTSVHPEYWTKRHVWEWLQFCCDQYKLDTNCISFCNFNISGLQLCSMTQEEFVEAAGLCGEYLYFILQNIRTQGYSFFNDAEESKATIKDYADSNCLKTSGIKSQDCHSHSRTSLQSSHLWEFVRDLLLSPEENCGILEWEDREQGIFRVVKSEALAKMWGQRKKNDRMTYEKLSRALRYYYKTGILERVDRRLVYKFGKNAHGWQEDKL
# Procedure, shortened: as §1
# ETV3 = molecular target: T12, ETV3 (Homo sapiens, UniProt P41162-2 1-143); details: protein: recombinant; tags: N-terminal GST; dsDNA, one strand shown
# T12 sequence: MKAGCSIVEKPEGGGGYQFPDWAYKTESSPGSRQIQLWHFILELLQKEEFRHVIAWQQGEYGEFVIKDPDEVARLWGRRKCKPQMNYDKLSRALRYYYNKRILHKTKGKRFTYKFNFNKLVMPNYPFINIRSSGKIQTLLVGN
# Procedure, shortened: as §1
# ETV6 = ETV6 (Homo sapiens, UniProt P41212 1-452); details: protein: recombinant; tags: N-terminal GST; dsDNA, one strand shown
# Procedure, shortened: as §1
# ETV5, sequence (P41161 whole entry): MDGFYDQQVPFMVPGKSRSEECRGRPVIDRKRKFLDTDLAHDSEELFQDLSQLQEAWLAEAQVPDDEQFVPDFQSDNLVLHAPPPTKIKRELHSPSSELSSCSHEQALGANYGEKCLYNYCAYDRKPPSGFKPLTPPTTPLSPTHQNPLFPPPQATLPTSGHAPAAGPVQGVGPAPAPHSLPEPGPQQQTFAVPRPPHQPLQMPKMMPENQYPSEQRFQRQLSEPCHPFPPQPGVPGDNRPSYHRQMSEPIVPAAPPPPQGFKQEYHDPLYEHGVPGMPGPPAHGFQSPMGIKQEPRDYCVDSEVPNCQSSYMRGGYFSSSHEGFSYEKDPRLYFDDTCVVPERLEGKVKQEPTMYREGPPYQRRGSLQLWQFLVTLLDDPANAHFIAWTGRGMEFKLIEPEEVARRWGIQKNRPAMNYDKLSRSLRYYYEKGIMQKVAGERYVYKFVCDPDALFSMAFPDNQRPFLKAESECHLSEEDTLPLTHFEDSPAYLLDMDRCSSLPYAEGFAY
# ELF4, sequence (Q99607 whole entry): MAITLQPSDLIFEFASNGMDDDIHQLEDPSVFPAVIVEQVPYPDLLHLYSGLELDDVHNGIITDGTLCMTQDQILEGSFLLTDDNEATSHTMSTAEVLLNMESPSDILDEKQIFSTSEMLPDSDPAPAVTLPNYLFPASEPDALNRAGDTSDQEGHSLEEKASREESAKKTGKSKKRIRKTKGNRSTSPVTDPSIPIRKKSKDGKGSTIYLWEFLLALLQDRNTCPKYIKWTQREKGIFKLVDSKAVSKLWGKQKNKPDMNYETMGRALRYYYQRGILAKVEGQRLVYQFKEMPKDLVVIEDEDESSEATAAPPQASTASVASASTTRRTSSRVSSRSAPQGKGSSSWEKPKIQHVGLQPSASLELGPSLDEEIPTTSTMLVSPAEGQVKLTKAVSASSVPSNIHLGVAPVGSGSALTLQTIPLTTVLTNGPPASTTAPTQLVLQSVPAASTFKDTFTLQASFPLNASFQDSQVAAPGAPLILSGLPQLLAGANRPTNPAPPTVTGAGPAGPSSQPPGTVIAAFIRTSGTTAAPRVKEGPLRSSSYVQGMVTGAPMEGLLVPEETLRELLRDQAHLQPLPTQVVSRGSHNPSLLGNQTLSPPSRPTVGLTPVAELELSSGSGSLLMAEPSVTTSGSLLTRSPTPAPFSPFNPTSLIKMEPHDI
# ETV6, sequence (P41212 whole entry): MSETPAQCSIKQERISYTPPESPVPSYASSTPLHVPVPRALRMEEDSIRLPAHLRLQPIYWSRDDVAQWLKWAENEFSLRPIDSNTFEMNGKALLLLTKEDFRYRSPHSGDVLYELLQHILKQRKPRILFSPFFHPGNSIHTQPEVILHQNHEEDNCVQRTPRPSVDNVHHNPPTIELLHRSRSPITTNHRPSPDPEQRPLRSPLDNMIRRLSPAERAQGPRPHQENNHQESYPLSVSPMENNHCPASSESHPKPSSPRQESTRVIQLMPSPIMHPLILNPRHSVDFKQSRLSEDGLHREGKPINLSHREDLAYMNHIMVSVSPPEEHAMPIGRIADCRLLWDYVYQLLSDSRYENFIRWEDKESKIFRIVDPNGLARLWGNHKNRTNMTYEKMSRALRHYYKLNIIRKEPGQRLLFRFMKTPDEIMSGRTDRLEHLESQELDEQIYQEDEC
# CRX, sequence (O43186 whole entry): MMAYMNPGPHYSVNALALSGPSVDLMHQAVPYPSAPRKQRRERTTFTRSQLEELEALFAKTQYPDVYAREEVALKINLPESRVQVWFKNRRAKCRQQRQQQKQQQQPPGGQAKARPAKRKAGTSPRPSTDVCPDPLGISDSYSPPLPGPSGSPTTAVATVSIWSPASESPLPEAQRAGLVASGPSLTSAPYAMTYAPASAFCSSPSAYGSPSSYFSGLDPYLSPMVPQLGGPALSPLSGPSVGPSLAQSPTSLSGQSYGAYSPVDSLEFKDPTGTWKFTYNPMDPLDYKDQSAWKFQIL
# HSF1, sequence (Q00613 whole entry): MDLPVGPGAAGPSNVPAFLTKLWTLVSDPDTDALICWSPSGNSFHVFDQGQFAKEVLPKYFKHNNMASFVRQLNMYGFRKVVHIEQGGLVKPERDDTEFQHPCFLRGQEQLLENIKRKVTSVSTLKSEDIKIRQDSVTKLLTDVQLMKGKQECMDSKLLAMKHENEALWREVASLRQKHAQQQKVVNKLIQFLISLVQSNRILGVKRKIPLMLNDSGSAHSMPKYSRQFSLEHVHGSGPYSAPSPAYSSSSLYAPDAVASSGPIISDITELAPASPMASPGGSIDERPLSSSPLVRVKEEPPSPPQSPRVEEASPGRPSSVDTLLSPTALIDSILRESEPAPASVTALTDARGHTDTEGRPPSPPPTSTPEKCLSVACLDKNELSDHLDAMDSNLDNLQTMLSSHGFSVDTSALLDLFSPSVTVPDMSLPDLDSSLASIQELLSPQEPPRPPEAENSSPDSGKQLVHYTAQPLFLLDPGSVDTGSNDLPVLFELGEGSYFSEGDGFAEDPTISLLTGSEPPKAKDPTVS
# ETV1, sequence (P50549 whole entry): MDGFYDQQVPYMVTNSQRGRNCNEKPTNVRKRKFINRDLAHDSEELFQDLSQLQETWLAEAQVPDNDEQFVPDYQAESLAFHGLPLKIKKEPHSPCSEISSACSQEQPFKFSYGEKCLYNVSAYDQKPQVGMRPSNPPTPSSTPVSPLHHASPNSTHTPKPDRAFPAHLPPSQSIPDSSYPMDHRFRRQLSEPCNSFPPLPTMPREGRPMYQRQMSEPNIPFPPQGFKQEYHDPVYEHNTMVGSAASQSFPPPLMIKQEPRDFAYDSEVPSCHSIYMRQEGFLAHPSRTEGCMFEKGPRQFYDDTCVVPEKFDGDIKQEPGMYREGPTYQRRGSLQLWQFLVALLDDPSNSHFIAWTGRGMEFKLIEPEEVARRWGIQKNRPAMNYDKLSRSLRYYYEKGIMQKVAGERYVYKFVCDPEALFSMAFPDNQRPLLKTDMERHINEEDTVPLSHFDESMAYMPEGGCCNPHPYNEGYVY
sequence,measurement,setting,value
CCCACT,binding signal,FEV,"1.5 fold enrichment (6-mer frequency, TF over GST control)"
same,binding signal,ETV5,"1.33 fold enrichment (6-mer frequency, TF over GST control)"
same,binding signal,HSF1,"1.07 fold enrichment (6-mer frequency, TF over GST control)"
same,binding signal,SPIC,"1.27 fold enrichment (6-mer frequency, TF over GST control)"
same,binding signal,ELF4,"1.43 fold enrichment (6-mer frequency, TF over GST control)"
same,binding signal,ELK4,"1.24 fold enrichment (6-mer frequency, TF over GST control)"
same,binding signal,ETV2,"1.37 fold enrichment (6-mer frequency, TF over GST control)"
same,binding signal,ELF3,"1.18 fold enrichment (6-mer frequency, TF over GST control)"
same,binding signal,CRX,"1.14 fold enrichment (6-mer frequency, TF over GST control)"
same,binding signal,ETV1,"1.34 fold enrichment (6-mer frequency, TF over GST control)"
same,binding signal,ERF,"1.42 fold enrichment (6-mer frequency, TF over GST control)"
same,binding signal,ETV3L,"1.37 fold enrichment (6-mer frequency, TF over GST control)"
same,binding signal,ETS2,"1.32 fold enrichment (6-mer frequency, TF over GST control)"
same,binding signal,SPDEF,"1.27 fold enrichment (6-mer frequency, TF over GST control)"
same,binding signal,ETV7,"1.28 fold enrichment (6-mer frequency, TF over GST control)"
same,binding signal,ELF5,"1.31 fold enrichment (6-mer frequency, TF over GST control)"
same,binding signal,ETV3,"1.32 fold enrichment (6-mer frequency, TF over GST control)"
same,binding signal,ETV6,"1.37 fold enrichment (6-mer frequency, TF over GST control)"
